PubChem BioAssay (NCI)
Values joined by “and” are separate entries in the source; they are usually repeats but may differ in a detail not shown here. Identical values can stand only once. Compounds without any hit were thinned out: in the full panel of roughly 83,000, 20% have a hit.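 Plates (96-well) were seeded with cells, treated with compound at one concentration, and incubated for 48 hours before percent growth was determined.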 Unmarked numbers belong to inactive results. Active and inactive are the calls of the source. The calls were made as follows: active = growth percent below 10; inactive = the rest.

The compounds below were run on MDA-MB-468 breast (assay: NCI-60 one-dose screen, 48 h (100 = growth as untreated, 0 = no growth, -100 = all killed)). Details: 10 µM unless noted.
With `C=C(CNCCO)[C@@H]1CC[C@]2(CO)CC[C@]3(C)[C@H](CC[C@@H]4[C@@]5(C)CCC(NCCc6ccc(O)cc6)C(C)(C)[C@@H]5CC[C@]43C)[C@@H]12` (stereo partly specified) the growth was -77.3% (active). For `CC(C)N(C(=S)SSC(=S)N(C(C)C)C(C)C)C(C)C`, the growth was 110%. In the case of `CO/N=C/C=C\C(=O)N/C=C/C[C@H]1/C=C/[C@H](O)/C=C\C=C\c2cccc(O)c2C(=O)O1`, the growth is reported as 59.1% and 46.3%. In the case of `Cc1ccc(C[P+](c2ccccc2)(c2ccccc2)c2ccccc2)cc1`, the growth is reported as -12.9% (active). `Brc1cccc(-n2ncc3c(Nc4ccc(-c5nnc(-c6ccccc6)o5)cc4)ncnc32)c1` was tested, and the growth was 101%. Work on `O=C1Nc2ccc(Cl)cc2/C1=C/c1ccc(OCC(=O)c2ccc(Br)cc2)cc1` yielded a growth of 111%. With `CCCc1ccnc(NS(=O)(=O)c2ccc(N)cc2)n1` the growth was 8.05% (active). In the case of `CO[C@H](C(=O)[C@@H](O)[C@@H](C)O)[C@@H]1Cc2cc3cc(O[C@H]4C[C@@H](O[C@H]5C[C@@H](O)[C@H](O)C(C)O5)[C@H](O)C(C)(O)O4)cc(O)c3c(O)c2C(=O)[C@H]1O[C@H]1C[C@@H](O[C@H]2C[C@@H](O[C@H]3C[C@@H](OC)[C@H](O)C(C)O3)[C@@H](O)C(C)O2)[C@H](O)C(C)O1` (stereo partly specified), the growth is reported as 14%. `N#Cc1cc(-c2nc3ccccc3s2)c(=O)n(NS(=O)(=O)c2ccccc2)c1N` showed a growth of 118%. Compound `COc1ccc(NC(=O)CSc2nc3ccccc3c(=O)n2CCc2ccccc2)cc1` has a growth of 87.7%. `Nc1ncnc(Nc2ccccc2)n1` gave a growth of 108%. With `CCc1cccc(CC)c1N1C(=O)C=CC1=O` the growth was 34.7%. Work on `COC(=O)[C@]12CCC(C)(C)C[C@H]1[C@H]1C(=O)C[C@@H]3[C@@]4(C)c5c([nH]c6ccccc6c5=O)C(C)(C)[C@@H]4CC[C@@]3(C)[C@]1(C)CC2` yielded a growth of 34.5%. In the case of `CCN1C(=O)N(CC)C2C1NN=c1s/c(=C3\C(=O)N(C(C)C)c4ccccc43)c(=O)n12` (stereo unspecified), the growth is reported as 16.5%. For `CC(C)CC(NC(=O)C(CCCN=C(N)N)NC(=O)OCc1ccccc1)C(=O)NC(CNC(=O)/C=C/c1ccccc1)C(C)C` (stereo unspecified), the growth was 94.4%. Compound `CCN(CC)c1cn(-c2ccc(S(N)(=O)=O)cc2)nn1` has a growth of 91.9%. For `O=C(Cc1ccc(/C=C/C(=O)c2nccs2)cc1)Nc1ccccc1`, the growth was 91.7%. In the case of `C/C(Cc1ccc(Cl)cc1)=C(/c1ccc(Cl)cc1)c1ccc(OCCN2CCCC2)cc1`, the growth is reported as 66.1%. In the case of `CC12CCC3c4ccccc4CCC3(CO1)C2` (stereo unspecified), the growth is reported as 88.7%. In the case of `COc1cccc(-c2nn(-c3ccccc3)cc2-c2ccnc(NCCCNC(=O)c3ccccc3)c2)c1`, the growth is reported as 15.2%. In the case of `COc1cc(CNC(=O)CCSc2nc3ccccc3c(=O)n2Cc2cc(OC)c(OC)c(OC)c2)cc(OC)c1OC`, the growth is reported as 1.82% (active). In the case of `CCN(CC)S(=O)(=O)c1ccc(-c2nc(C(Cl)Cl)nc3cc(C)nn23)cc1`, the growth is reported as -33.6% (active). Work on `O=C(c1ccc(Cl)cc1)C1[C@H](c2ccc(Cl)cc2)[C@@H](c2ccccc2)NC12C(=O)Nc1ccc(Br)cc12` (stereo partly specified) yielded a growth of 45.8%. `O=[N+]([O-])C1C(c2ccccc2)C12c1ccccc1-c1ccccc12` (stereo unspecified) was tested, and the growth was -26% (active). For `Cc1c(Cl)cccc1C(=O)Nc1nc2c(s1)CN(C(=O)c1ccc(C(F)(F)F)cc1)CC2`, the growth was 17.7%. For `CC[C@@H]1OC(=O)[C@H](C)[C@@H](O[C@H]2C[C@@](C)(OC)[C@@H](O)[C@H](C)O2)[C@H](C)[C@@H](O[C@@H]2O[C@H](C)C[C@H](N(C)C)[C@H]2O)[C@](C)(O)C[C@@H](C)[C@@H]2N[C@@H](COCCOC)O[C@H]([C@H]2C)[C@]1(C)O`, the growth was 109%. For `Fc1ccc(Nc2ccc3c(OCCCN4CCOCC4)cccc3n2)cc1F`, the growth was 46.3%. For `O=C(O)c1ccccc1Nc1cccc(S(F)(F)(F)(F)F)c1`, the growth was 111%. `CC(C)(C)c1cc(/C=N\NC(=O)/C=C/C=C/c2ccc3c(c2)OCO3)c(O)c(C(C)(C)C)c1` gave a growth of 70.7%. With `N#Cc1ccc(-c2ccc3c(c2)NC(=O)/C3=C\c2ccc[nH]2)cc1` the growth was -18.2% (active). In the case of `C#CCOc1cccc(-c2nc(N)nc(Nc3ccccc3SSc3ccccc3Nc3nc(N)nc(-c4cccc(OCC#C)c4)n3)n2)c1`, the growth is reported as 73%.
